Consider 97 molecules from PubChem BioAssay AID808 (Columbia University Molecular Screening Center, 2007).

In all, about 93,000 compounds went through this assay and about 180 (0.19%) were called active. Shown is part of a subset that was picked to be rich in actives. Unmarked numbers belong to inactive results.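 The calls were made as follows: active = activation above the screen mean plus 3 SD, with well images confirming the hit on visual review (cut at about 28% in these data, passing the limit was not always enough); inconclusive = activation above that limit but images do not confirm it; inactive = activation not above that limit.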

The test in a line: enhancers of endothelial VCAM-1 upregulation by TNFa – imaging, HUVEC, TNFa stimulus, immunofluorescence, primary screen (AID 808).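 Also: signal is the number of cytoplasmic VCAM-1 stained grains per positive cell.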 The note with it: HUVEC TNFa-stimulated VCAM-1 immunofluorescence, high-content imaging; at 2 µM; stronger effect = higher value; scaled per plate to unstimulated/TNFa-only wells.
For the molecule `CCOC(=O)c1ccc(NC(=O)CS(=O)(=O)c2cn(CC)c3ccccc23)cc1`, the activation was -6.9%.

As for `CCCc1cc(=O)[nH]c(SCc2ccc(C#N)cc2)n1`, the activation was -3%.

With `COc1ccc(C(=O)OCC(=O)NCC2CCCCC2)cc1S(=O)(=O)N1CCCc2ccccc21`, the activation was -5.3%.

As to `CSc1nnc2c(n1)OC(c1cn(C)c3ccccc13)N(C(C)=O)c1ccccc1-2` (configuration not stated), the activation was -5%.

For `O=C(CSc1nc2ccccc2o1)N1CCN(c2ccc(Cl)cc2)CC1`, the activation is 6.9%.

Turning to `Cc1ccc(C(=O)Nc2ccc3c(c2)OCO3)cc1S(=O)(=O)N1CCCCC1`, the activation is 7.1%.

Regarding `CCOC(=O)CCc1c(C)c(C#N)c2[nH]c3ccccc3n2c1=O`, the activation was 0.5%.

Take `Cc1nc2nc[nH]n2c(=O)c1NC(=O)c1cccc(OCC(C)C)c1`: the activation is -5.4%.

On to `O=C(COc1ccc2ccccc2c1)N1CCN(C(=O)c2cccs2)CC1`, for which the activation is -21.6%.

`CCC(=O)c1ccc(OCC(O)CN2CCN(c3cccc(C(F)(F)F)c3)CC2)cc1` (configuration not stated): the activation was 4.1%.

Turning to `Cc1cc(Cl)c(S(=O)(=O)NCC2CCCO2)cc1OCC(N)=O` (configuration not stated), the activation was 25.1%.

For the molecule `CCN(CC)CCCNC(=O)CCc1ccccc1`, the activation is 4.1%.

Consider `Cc1cccc(Cn2c(SCCO)nc3c2c(=O)n(C)c(=O)n3C)c1`, for which the activation was -4.1%.

In the case of `CCOC(=O)N1CCN(C(=O)c2cc3c(ccc4ccccc43)oc2=O)CC1`, the activation was -5.2%.

As for `O=C(CCCn1c(=O)[nH]c2cc(Cl)ccc2c1=O)NCCN1CCN(c2ccccc2)CC1`, the activation was 4%.

On to `Cc1cnc(NC(=O)CSc2nnc(-c3ccccc3)n2Cc2ccccc2)s1`, for which the activation was -2%.

Turning to `Cc1ccc(S(=O)(=O)NCCSC(C)(C)C)cc1`, the activation was -9%.

`COc1ccc(/C=N/Nc2nc3ccccc3o2)cc1OC`: the activation is 32.9% (active).

For the molecule `COc1cc(/C=N\NC(=O)C2C(=O)NCC2c2ccccc2)cc(OC)c1O` (configuration not stated), the activation is -1.5%.

Take `COc1ccc(Cl)cc1C(=O)NCC#N`: the activation was 5.7%.

On to `CC(=O)c1cc(NC(=O)c2ccccc2)c(=O)oc1/C=C/N(C)C`, for which the activation was 16.1%.

For the molecule `CCC(=O)Nc1ccc(S(=O)(=O)NCC2CCCO2)cc1` (configuration not stated), the activation was -5.4%.

Turning to `COCCOC(=O)C1=C(C)N=c2s/c(=C\c3cccs3)c(=O)n2C1c1cccs1` (configuration not stated), the activation was -3.2%.

Turning to `Cn1cc([N+](=O)[O-])c(C(=O)Nc2ccc3c(c2)OCCO3)n1`, the activation is -36.8%.

Turning to `CCOC(=O)N1CCN(C(c2cccnc2)c2ccc3cccnc3c2O)CC1` (configuration not stated), the activation is -10%.

As for `Cc1n[nH]c(C)c1S(=O)(=O)N1CCCC(C(=O)NCC2COc3ccccc3O2)C1` (configuration not stated), the activation was -3.9%.

For the molecule `O=C(Cn1cnc2c(nnn2Cc2ccc(F)cc2)c1=O)NCc1ccc2c(c1)OCO2`, the activation was -6.6%.

Regarding `Cc1ccc(OCC(=O)Nc2cccc3c2CCCC3)cc1C`, the activation is -1.7%.

In the case of `Cc1c(-c2ccccc2)nc(N)c(C#N)c1-c1cccs1`, the activation was -3.7%.

In the case of `Nc1cc(=O)nc(SCc2ccccc2)n1Cc1ccco1`, the activation was -95%.

For the molecule `CCCCN(C)C(=O)C1CCN(Cc2ccccn2)CC1`, the activation was 35.5% (active).

In the case of `Nc1nonc1-c1noc(-c2ccc(Br)o2)n1`, the activation is 9.6%.

Consider `CCc1ccc2oc(=O)cc(CN3CCCCC3C)c2c1` (configuration not stated), for which the activation was -6.7%.

As to `O=C(Nc1nccs1)C1CCN(S(=O)(=O)c2ccc(Cl)c(C(F)(F)F)c2)CC1`, the activation was -9.5%.

As to `COc1ccc2c(c1)C=CC1(O2)N(CCO)c2ccccc2C1(C)C` (configuration not stated), the activation was 1.4%.

`O=C1c2ccccc2C(=O)c2c1cccc2N1CCN(Cc2ccccc2)CC1`: the activation is 8.5%.

Take `CN1CCN(c2nc3c(c(=O)[nH]c(=O)n3C)n2Cc2cccc3ccccc23)CC1`: the activation was -8.9%.

In the case of `CC(=O)Nc1ccc(S(=O)(=O)NCCc2ccccc2)cc1`, the activation is -7.2%.

As to `Cc1ccc(S(=O)(=O)N2CCCC2C(=O)NCc2ccco2)cc1` (configuration not stated), the activation is 6.4%.

Regarding `CCOC(=O)CSc1nc2c(c(=O)n(C)c(=O)n2C)n1Cc1ccccc1F`, the activation is -0.2%.

Take `CCOCc1nnc(NC(=O)CSc2ccc(C)cc2)s1`: the activation was 5.6%.

`O=C(Nc1nncs1)c1ccccc1NS(=O)(=O)c1cccs1`: the activation was 5.4%.

`C=CCn1c(N)c(C(=O)OCC(C)C)c2nc3ccccc3nc21`: the activation is -94.4%.

`CCOC(=O)CCP(=O)(O)C(O)(c1ccccc1)c1ccccc1`: the activation is -1.8%.

Consider `CCN(CC(=O)Nc1ccc2c(c1)OCCO2)Cc1cc(=O)oc2cc(C)c(C)cc12`, for which the activation is 54.4% (active).

As to `Cc1ccc(F)cc1NC(=O)c1ccc2c(c1)OCO2`, the activation is -96.8%.

With `Cc1ccc(Cn2nnc3c(=O)n(CC(=O)N4CCCCC4)cnc32)cc1`, the activation was 5.6%.

Regarding `Oc1ccc2nc(Cc3ccccc3)[nH]c2c1`, the activation is 5.6%.

As for `O=C(Nc1ccc(F)cc1)c1cccnc1N1CCOCC1`, the activation was -3.5%.

With `CCC(=O)NCCc1nc2ccccc2n1CC`, the activation is -6.7%.

As for `Cc1ccc2c(c1)sc1ncc(NC(=O)c3ccccc3)c(=O)n12`, the activation is -3.1%.

Turning to `COc1ccc(CC(=O)Nc2sc(Cc3ccccc3)c(C)c2C(N)=O)cc1`, the activation was 8.4%.

Take `Cc1cc(Nc2ccccc2)n(CCC#N)n1`: the activation is -2.1%.

Consider `Cc1ccc(S(=O)(=O)N(CC(=O)NCCSC2CCCCC2)c2ccccc2F)cc1`, for which the activation is 8.5%.

On to `CCN(CC)C(=O)CSC1c2ccccc2C(=O)N1c1ccccc1` (configuration not stated), for which the activation is -7.1%.

`CCOC(=O)c1c(N=CN(C)C)c(C#N)c2n1CCCC2`: the activation was -8.6%.

In the case of `CCOC(=O)N1CCN(C(=O)CN(c2ccc(C)c(C)c2)S(=O)(=O)c2ccccc2)CC1`, the activation was 0.5%.

For `CCCN1C(=O)C(NS(=O)(=O)c2ccc(N)cc2)(C(F)(F)F)C(C(=O)OC)=C1C` (configuration not stated), the activation was 1.5%.

Regarding `COC(=O)C1=C(C)N=C2SC(C)C(=O)N2C1/C=C/c1ccccc1` (configuration not stated), the activation was -6.2%.

Take `Cc1ccc(CNC(=O)CCCNC(=O)c2ccc(Cl)cc2)n1C`: the activation is 7.4%.

With `NS(=O)(=O)c1cccnc1Nc1cccc(Cl)c1`, the activation was 4.4%.

As to `Cc1cccc(OCCCC(=O)Nc2ccc(S(=O)(=O)N3CCCC3)cc2)c1`, the activation was -20.4%.

In the case of `Cc1[nH]c2ccccc2c1C(=O)CSCC(=O)O`, the activation is 4.2%.

Take `CCC(C)(C)n1nnnc1C(c1cccs1)N1CCN(c2nc3ccccc3s2)CC1` (configuration not stated): the activation was 0.6%.

On to `COc1ccccc1NC1=NC(c2ccc(Cl)cc2)N=C(N)N1` (configuration not stated), for which the activation was -12.5%.

For the molecule `Cc1cccc(C)c1N1CCN(S(=O)(=O)N2CCOCC2)CC1`, the activation was -11.4%.

As for `CCCc1nc2scc(-c3ccc(C)cc3)c2c(=O)n1N`, the activation was -5.6%.

`COc1ccccc1NC(=O)CSc1nnc(Cn2nnc(-c3ccccc3)n2)n1-c1ccccc1`: the activation was 11.3%.

With `CSc1ccc(Cl)c(C(=O)OCC(=O)N2CC(C)OC(C)C2)c1` (configuration not stated), the activation was 4.1%.

As to `O=C(CSCc1ccccc1Cl)NNC(=O)c1ccccc1`, the activation was -5.4%.

Turning to `CCCC(=O)n1nc(-c2ccccc2)nc1N`, the activation is 25.9%.

On to `COc1cc(OC)c(C(=O)NC2CCCCCC2)cc1OC`, for which the activation was -3.2%.

Consider `Cc1cc(NC(=O)COc2ccc(Cl)cc2Cl)n(CCC#N)n1`, for which the activation is 4.1%.

Consider `Cn1c2ccccc2c2c(C(=O)N3CCN(c4ccc(F)cc4)CC3)cn(C3CCCC3)c(=O)c21`, for which the activation is -11.3%.

For `CC(=O)c1ccc(Oc2cc(C)nc(-n3nc(C)cc3C)n2)cc1`, the activation was -75.8%.

With `CCOC(=O)NCc1ccc2c(c1)OCO2`, the activation was -8.2%.

Consider `Cc1ccc(OCC(O)CN2CCN(CC(O)COc3ccc(C)cc3Cl)CC2)c(Cl)c1` (configuration not stated), for which the activation was -1.2%.

As for `O=C(NCCN1CCOCC1)[C@H](Cc1ccccc1)N1C(=O)c2ccccc2C1=O`, the activation was -8.5%.

Regarding `C=C(C)CNC(=S)/N=c1\scc(C)n1CC`, the activation was -4.4%.

For the molecule `CN(C)S(=O)(=O)c1ccc(N2CCCC2)c(C(=O)NCc2ccccc2)c1`, the activation is -5.1%.

Take `CCOc1cc(-c2cc(-c3ccc(OC)cc3)nc(N)c2C#N)ccc1O`: the activation was 32.6% (active).

`COCCNC(=O)c1snc2ccc(Cl)cc12`: the activation is 11.1%.

For `COc1ccccc1C(=O)C(O)c1ccccc1OC` (configuration not stated), the activation is 4.6%.

`COC(=O)c1c(-c2cccs2)csc1NC(=O)CSc1ncnc2sc(C)c(C)c12`: the activation is 1.8%.

Consider `CC(CCc1ccccc1)NC(=O)c1ccc(Br)o1` (configuration not stated), for which the activation was -95.4%.

Consider `CC(C)NC(=O)c1ccccc1S(=O)c1ccccc1C#N` (configuration not stated), for which the activation was -0.6%.

In the case of `Cc1cccc2cc(CN(Cc3ccc4c(c3)OCO4)Cc3nnnn3C3CCCC3)c(=O)[nH]c12`, the activation was 37.5% (active).

In the case of `Cc1ccc(-n2nc3ccc(NC(=O)/C=C/c4ccco4)cc3n2)cc1C`, the activation was -46.8%.

Consider `O=C(Nc1ccncc1)c1c(F)cccc1F`, for which the activation was 76.2% (active).

As for `Cc1[nH]n(-c2ccc(Cl)cc2)c(=O)c1/C=N/n1c(C)nc2ccccc2c1=O`, the activation was 9.2%.

Turning to `COc1ccc(OC)c(NC(=O)CCN2CCC(C)CC2)c1`, the activation was 1.4%.

In the case of `C=CCn1c(COc2cccc3cccnc23)nnc1SCC(=O)OC`, the activation is -28.4%.

As to `CCOc1ccc(OCc2ccc(C(=O)Nc3cccc(C)n3)o2)cc1`, the activation is 9.1%.

In the case of `COc1ccc(F)cc1S(=O)(=O)Nc1ccc2c(c1)OCO2`, the activation was 22.9%.

As to `CCC(=O)Nc1cccc(NC(=O)c2cccnc2)c1`, the activation is -7.7%.

For the molecule `Cc1noc(C)c1CSCC(=O)Nc1nc2ccc(Oc3ccccc3)cc2s1`, the activation was -4.3%.

Take `O=C(COC(=O)c1ccc(S(=O)(=O)N2CCc3ccccc3C2)cc1)NC(=O)NCc1ccco1`: the activation is -0.5%.
